The text below walks through data of PubChem BioAssay (NCATS).

Molecules are shown by their SMILES.

The nature of test [1]: qHTS profiling of the MIPE4 collection as inhibitors of Plasmodium falciparum (3D7) proliferation (AID 743344).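 Further: scaled between DMSO vehicle wells and 0.29 µM artemisinin as full inhibition.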 Particulars: P. falciparum 3D7 in erythrocytes, SYBR Green DNA fluorescence, 72 h. An outline of the steps: (§1)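 Parasite DNA was quantified by SYBR Green I fluorescence (ex 485, em 535 nm) after overnight lysis in saponin/Triton buffer at room temperature. Cultures at 0.3% parasitemia and 2.5% hematocrit were first exposed to compound for 72 h at 37 C; signals were normalised to artemisinin (0.29 uM) and vehicle wells.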
On the technique in general: In qHTS, concentration-response curves come from the screen itself.

Test [2] in a line: High-throughput drug toxicity screening in the BPDCN cell line Gen2.2 (AID 1224824).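 Further: cells exposed to compounds for 48 h before reading.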 Particulars: Gen2.2 BPDCN cells; at 45.8 µM (top of the series) unless noted. The gist of the method: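 Readout is ATP luminescence from Gen2.2 cells after two days of drug exposure in serum-containing medium at 37 °C. Values express percent activity, with vehicle defining full signal and 9.2 uM bortezomib defining zero.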

The nature of test [3]: High-throughput drug toxicity screening in the BPDCN cell line Cal-1 (AID 1224825). The settings on record: Cal-1 BPDCN cell viability, qHTS; at 45.8 µM (top of the series) unless noted. The gist of the method: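 CellTiter-Glo luminescence after 48 h compound exposure; percent activity scaled with DMSO as 100% and bortezomib (9.2 uM final) as 0%. Cal-1 cells seeded at 500/well in RPMI, 10% FBS, no phenol red.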

The nature of test [4]: qHTS profiling of the MIPE4 collection as inhibitors of Plasmodium falciparum (DD2) proliferation (AID 743345). The settings on record: P. falciparum Dd2 in erythrocytes, SYBR Green DNA, 72 h. An outline of the steps:
as §1

Test [5] in a line: qHTS profiling of the MIPE4 collection as inhibitors of Plasmodium falciparum (DD2) proliferation (Rep 2) (AID 743346). The settings on record: P. falciparum Dd2 in erythrocytes, SYBR Green DNA, 72 h; at 28.5 µM unless noted. The gist of the method:
as §1

Test [6] can be described thus: qHTS profiling of the MIPE4 collection as inhibitors of Plasmodium falciparum (HB3) proliferation (AID 743347).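 Further: plate controls were DMSO vehicle wells for no effect and artemisinin wells for full effect.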 Particulars: P. falciparum HB3 in erythrocytes, SYBR Green DNA, 72 h. The gist of the method: as §1
The mark [7] stands for this setting: at 28.5 µM unless noted.

In test [1] (setting [7]), `CCCCN1CCC(CNC(=O)c2c3n(c4ccccc24)CCCO3)CC1` registered a parasite growth, % of DMSO control of 25.9%. For the same compound, in test [2], the cell viability, % of control (lower = more cytotoxic) was 110%. Also, the viability (% of control) in test [3] is 9.06%.

For `CCc1cc2c(cc1N1CCC(N3CCOCC3)CC1)C(C)(C)c1[nH]c3cc(C#N)ccc3c1C2=O`, the parasite growth, % of DMSO control in test [1] (setting [7]) is 12.5%. In test [4] (setting [7]), this compound returned a parasite growth remaining, % of DMSO control (lower = more inhibition) of 8.84%. Further, the parasite growth, % of control (lower = inhibition) in test [5] came out at 33.7%. Further, the cell viability, % of control (lower = more cytotoxic) in test [2] was 258%. The viability (% of control) in test [3] came to 76.4%.

In test [1] (setting [7]), `CC(C)c1noc(N2CCC(COc3ccc(-c4ccc(S(C)(=O)=O)cc4)nc3)CC2)n1` yielded a parasite growth, % of DMSO control of 22.7%. This compound also gave a parasite growth remaining, % of DMSO control (lower = more inhibition) in test [4] (setting [7]) of 23.2%. In test [5], this compound came in with a parasite growth, % of control (lower = inhibition) of 49.7%. The growth, % of control in test [6] (setting [7]) came to 20.9%. Also, the cell viability, % of control (lower = more cytotoxic) in test [2] came to 87.9%. Besides, the viability (% of control) in test [3] turned out to be 68.8%.

The compound `COc1cc(C(=O)NS(=O)(=O)c2ccccc2C)ccc1Cc1cn(C)c2ccc(NC(=O)OC3CCCC3)cc12` displayed a parasite growth, % of DMSO control in test [1] (setting [7]) of 5.96%. In test [4] (setting [7]), this compound gave a parasite growth remaining, % of DMSO control (lower = more inhibition) of 7.78%. The parasite growth, % of control (lower = inhibition) in test [5] was 16.7%. Besides, in test [6] (setting [7]), the growth, % of control was found to be 7.01%. Moreover, the cell viability, % of control (lower = more cytotoxic) in test [2] amounted to 13%. For the same compound, the viability (% of control) in test [3] was 4.45%.

Regarding `CC(C)c1cnn2c(NCc3ccccc3)cc(N[C@@H](CO)[C@H](O)CO)nc12`, the parasite growth, % of DMSO control in test [1] (setting [7]) came to 21.9%. Besides, the parasite growth remaining, % of DMSO control (lower = more inhibition) in test [4] (setting [7]) was 61.8%. Moreover, the parasite growth, % of control (lower = inhibition) in test [5] is 21.4%. This compound showed a growth, % of control in test [6] (setting [7]) of 14.5%. The cell viability, % of control (lower = more cytotoxic) in test [2] is 3.01%. The viability (% of control) in test [3] was found to be 0.824%.

On to `COc1cccc2c(NCc3ccccc3)nc(-n3c(N)nc4ccccc43)nc12`, for which, in test [1] (setting [7]), the parasite growth, % of DMSO control is 5.92%. Besides, the parasite growth remaining, % of DMSO control (lower = more inhibition) in test [4] (setting [7]) turned out to be 5.67%. The same compound registered a parasite growth, % of control (lower = inhibition) in test [5] of 11.4%. Moreover, the cell viability, % of control (lower = more cytotoxic) in test [2] amounted to 3.5%. Further, the viability (% of control) in test [3] was found to be 2.1%.

In test [1] (setting [7]), `Cc1c(NC(=O)OC[C@@H]2COCCN2)cn2ncnc(Nc3ccc4c(cnn4Cc4cccc(F)c4)c3)c12` registered a parasite growth, % of DMSO control of 5.88%. In test [4] (setting [7]), the parasite growth remaining, % of DMSO control (lower = more inhibition) turned out to be 11%. For the same compound, the parasite growth, % of control (lower = inhibition) in test [5] came out at 24.7%. In addition, in test [2], the cell viability, % of control (lower = more cytotoxic) is 285%. The viability (% of control) in test [3] is 13.9%.

Consider `CC=CC1=C(C(=O)O)N2C(=O)[C@H](NC(=O)[C@H](N)c3ccc(O)cc3)[C@@H]2SC1`, for which, in test [1] (setting [7]), the parasite growth, % of DMSO control is 99.8%. Also, in test [4] (setting [7]), the parasite growth remaining, % of DMSO control (lower = more inhibition) turned out to be 99.9%. In addition, the parasite growth, % of control (lower = inhibition) in test [5] turned out to be 99.4%. Further, the cell viability, % of control (lower = more cytotoxic) in test [2] is 52.6%. The viability (% of control) in test [3] was determined as 89.2%.

With `CN1CCN(Cc2ccc(NC(=O)Nc3ccc(Oc4cc(NC(=O)C5CC5)ncn4)cc3)cc2C(F)(F)F)CC1`, in test [1] (setting [7]), the parasite growth, % of DMSO control was 6%. Besides, the parasite growth remaining, % of DMSO control (lower = more inhibition) in test [4] (setting [7]) stood at 6.55%. The same compound showed a parasite growth, % of control (lower = inhibition) in test [5] of 14.2%. In addition, in test [6] (setting [7]), the growth, % of control worked out at 7.58%. For the same compound, the cell viability, % of control (lower = more cytotoxic) in test [2] was 0.71%. Moreover, the viability (% of control) in test [3] was determined as 0.746%.

With `Nc1nc(-c2nn(Cc3ccccc3F)c3ncccc23)nc(N)c1N1CCOCC1`, the parasite growth, % of DMSO control in test [1] (setting [7]) is 28.3%. For the same compound, the cell viability, % of control (lower = more cytotoxic) in test [2] was 199%. For the same compound, the viability (% of control) in test [3] is 101%.

`C[C@@H]1COC(Nc2ccc3ncnc(Nc4ccc(OCc5nccs5)c(Cl)c4)c3c2)=N1` had a parasite growth, % of DMSO control in test [1] (setting [7]) of 6%. The parasite growth remaining, % of DMSO control (lower = more inhibition) in test [4] (setting [7]) is 11.5%. The same compound registered a parasite growth, % of control (lower = inhibition) in test [5] of 27.7%. Moreover, the growth, % of control in test [6] (setting [7]) is 8.37%. The cell viability, % of control (lower = more cytotoxic) in test [2] worked out at 127%. Further, in test [3], the viability (% of control) worked out at 13%.

On to `OCCCNc1cc(-c2ccnc(Nc3cccc(Cl)c3)n2)ccn1`, for which the parasite growth, % of DMSO control in test [1] (setting [7]) is 5.7%. The same compound gave a parasite growth remaining, % of DMSO control (lower = more inhibition) in test [4] (setting [7]) of 10.1%. In addition, in test [5], the parasite growth, % of control (lower = inhibition) is 19.1%. Moreover, in test [2], the cell viability, % of control (lower = more cytotoxic) is 4.08%. For the same compound, the viability (% of control) in test [3] is 2.53%.

Turning to `C[C@H]1C[C@@H]2[C@@H]([C@@H](O)C[C@@]3(C)[C@H]2CC[C@]3(O)C(=O)CO)[C@@]2(C)C=CC(=O)C=C12`, the parasite growth, % of DMSO control in test [1] (at 9.64 µM (top of the series)) came to 78.1%; in test [1] (at 28.5 µM) it was 59.3%. Besides, the parasite growth remaining, % of DMSO control (lower = more inhibition) in test [4] (at 9.64 µM (top of the series)) turned out to be 93.1%; in test [4] (at 28.5 µM) it was 84.7%. Further, the growth, % of control in test [6] (at 9.64 µM (top of the series)) is 93.3%; in test [6] (at 28.5 µM) it was 57.2%. In test [2], the cell viability, % of control (lower = more cytotoxic) was found to be 111%. In test [3], the viability (% of control) worked out at 53.2%.

As for `CCOc1ccccc1OCCNC(C)Cc1ccc(OC)c(S(N)(=O)=O)c1` (stereo not given), in test [1] (setting [7]), the parasite growth, % of DMSO control was 65.8%. Besides, in test [4] (setting [7]), the parasite growth remaining, % of DMSO control (lower = more inhibition) is 84.6%. Besides, the parasite growth, % of control (lower = inhibition) in test [5] is 54.9%. In test [6] (setting [7]), this compound gave a growth, % of control of 90.8%. Moreover, in test [2], the cell viability, % of control (lower = more cytotoxic) was found to be 122%. For the same compound, in test [3], the viability (% of control) came out at 97.4%.
